This is part of a sample that, as a whole, favours compounds with a hit. Of some 83,000 tested, about 20% had one in any assay.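 Results are percent growth after 48 hours of single-concentration exposure. 100 means growth as in untreated cells, lower positive values show inhibition; negative values down to -100 show cell death.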 Activity calls are given as the source filed them. Rule for the calls: active = growth percent below 10; inactive = the rest.
Key:
Assay in all cases: NCI-60 one-dose screen, 48 h (100 = growth as untreated, 0 = no growth, -100 = all killed)
Settings in all cases: 10 µM unless noted
NCI-H23 lung = tested on: NCI-H23 lung
NCI-H226 lung = tested on: NCI-H226 lung
NCI-H322M lung = tested on: NCI-H322M lung
HOP-62 NSCLC = tested on: HOP-62 NSCLC
NCI-H460 lung = tested on: NCI-H460 lung
HOP-92 NSCLC = tested on: HOP-92 NSCLC
NCI-H522 lung = tested on: NCI-H522 lung
A549/ATCC NSCLC = tested on: A549/ATCC NSCLC
786-0 renal = tested on: 786-0 renal
COLO 205 colon = tested on: COLO 205 colon

Measured: growth

c1ccc2c(-c3cnn4cc(-c5ccc(N6CCNCC6)cc5)cnc34)ccnc2c1
active: NCI-H23 lung -13.7% | NCI-H226 lung -54.8% | NCI-H322M lung -55.5% | HOP-62 NSCLC -85.7% | NCI-H460 lung -70% | HOP-92 NSCLC -59.2% | NCI-H522 lung -50% | A549/ATCC NSCLC -65.4% | 786-0 renal -91.9% | COLO 205 colon -58%

C#CC#CC#CC#CC#CC#CC#CC#CC[C@@H]1OC[C@H](COC(=O)O[C@@H](C(=O)O[C@H]2C[C@@]3(O)[C@@H](OC(=O)c4ccccc4)[C@@H]4[C@]5(OC(C)=O)CO[C@@H]5C[C@H](O)[C@@]4(C)C(=O)[C@H](OC(C)=O)C(=C2C)C3(C)C)[C@@H](NC(=O)c2ccccc2)c2ccccc2)O1
inactive: NCI-H23 lung 34.5% | NCI-H226 lung 57.6% | NCI-H322M lung 35.9% | HOP-62 NSCLC 55% | NCI-H460 lung 10.6% | HOP-92 NSCLC 63.7% | NCI-H522 lung 48.6% | A549/ATCC NSCLC 36.7% | 786-0 renal 72.9% | COLO 205 colon 18.7%

Cc1ccc(Nc2cc(N)nc(N)n2)cc1
inactive: NCI-H23 lung 91.4% | NCI-H226 lung 110% | NCI-H322M lung 98.5% | HOP-62 NSCLC 101% | NCI-H460 lung 101% | HOP-92 NSCLC 90% | NCI-H522 lung 94.3% | A549/ATCC NSCLC 97.3% | 786-0 renal 99.6% | COLO 205 colon 105%

C=C(C[n+]1ccccc1)[C@@H]1CC[C@]2(C(=O)OC)CC[C@]3(C)[C@H](CC[C@@H]4[C@@]5(C)CCC(=O)C(C)(C)[C@@H]5CC[C@]43C)[C@@H]12
inactive: NCI-H23 lung 87.9% | NCI-H226 lung 90.3% | NCI-H322M lung 96.3% | HOP-62 NSCLC 103% | NCI-H460 lung 98.3% | HOP-92 NSCLC 67.4% | NCI-H522 lung 55.5% | A549/ATCC NSCLC 93.3% | 786-0 renal 101% | COLO 205 colon 56.1%

CCOc1cc(\C=N/N=C(N)/C(N)=N\N=C/c2ccc(O)c(OCC)c2)ccc1O
inactive: NCI-H23 lung 97.7% | NCI-H226 lung 99.9% | NCI-H322M lung 103% | HOP-62 NSCLC 109% | NCI-H460 lung 107% | HOP-92 NSCLC 116% | NCI-H522 lung 105% | A549/ATCC NSCLC 107% | 786-0 renal 110%
active: COLO 205 colon 5.55%

COc1nc2ccccc2cc1/C=C1/C=C(c2ccccc2)NC1=O
inactive: NCI-H23 lung 56.3% | NCI-H226 lung 55.4% | NCI-H322M lung 81.3% | HOP-62 NSCLC 39.2% | NCI-H460 lung 15.7% | HOP-92 NSCLC 32.5% | NCI-H522 lung 38.5% | A549/ATCC NSCLC 41.7% | 786-0 renal 29.5% | COLO 205 colon 29.3%

CNC1=C([N+](=O)[O-])C(c2ccc(OC)cc2)C(C#N)=C(c2ccc[nH]2)O1 (stereo not given)
inactive: NCI-H23 lung 98.5% | NCI-H226 lung 102% | NCI-H322M lung 101% | HOP-62 NSCLC 99% | NCI-H460 lung 100% | HOP-92 NSCLC 96.2% | NCI-H522 lung 92.3% | A549/ATCC NSCLC 106% | 786-0 renal 106% | COLO 205 colon 107%

O=C1NCCS(=O)(=O)/C1=C\C=C\c1cccc(C(F)(F)F)c1
inactive: NCI-H23 lung 22.3% | NCI-H226 lung 31.6% | NCI-H322M lung 63.4% | HOP-62 NSCLC 35.8% | NCI-H460 lung 50.1% | HOP-92 NSCLC 100% | NCI-H522 lung 16.9% | A549/ATCC NSCLC 39.4% | 786-0 renal 20.1% | COLO 205 colon 25.2%

CC(=O)[C@H]1CC[C@]2(C)[C@@H]1CC[C@@H]1[C@@]3(C)C/C(=C/c4cccnc4)C(=O)C(C)(C)[C@@H]3CC[C@]12C
inactive: NCI-H23 lung 78.2% | NCI-H226 lung 81.1% | NCI-H322M lung 91.6% | HOP-62 NSCLC 115% | NCI-H460 lung 67.3% | HOP-92 NSCLC 48.8% | NCI-H522 lung 68% | A549/ATCC NSCLC 65.9% | 786-0 renal 121% | COLO 205 colon 64.2%

Cc1nc2ccccc2c(/C=C/c2ccc(Cl)cc2)c1C(=O)/C=C/c1ccccc1
active: HOP-62 NSCLC -36.7% | NCI-H460 lung -33% | NCI-H522 lung -13.3% | 786-0 renal 7.29% | COLO 205 colon -5.72%
inactive: NCI-H23 lung 22.2% | NCI-H226 lung 40.2% | NCI-H322M lung 41.2% | HOP-92 NSCLC 41.4% | A549/ATCC NSCLC 21.2%

COc1ccc(NC(=O)c2sc3nc(C)c(C(=O)c4ccccc4)cc3c2N)cc1
inactive: NCI-H23 lung 96.1% | NCI-H226 lung 97.2% | NCI-H322M lung 64.7% | HOP-62 NSCLC 97.7% | NCI-H460 lung 61.3% | HOP-92 NSCLC 111% | NCI-H522 lung 80.8% | A549/ATCC NSCLC 52% | 786-0 renal 96.4% | COLO 205 colon 108%

CC1(C)CCC[C@]23C(=O)O[C@](O)(C(=O)C4=C[C@@](C)(/C=C/CCCc5ccc6ccc7cccc8ccc5c6c78)CC[C@@]42O)[C@@H]13
active: NCI-H23 lung -60.6% | NCI-H226 lung -69.5% | NCI-H322M lung -98.6% | HOP-62 NSCLC -66.1% | NCI-H460 lung -74.5% | HOP-92 NSCLC -83.9% | NCI-H522 lung -62.6% | A549/ATCC NSCLC -70.5% | 786-0 renal -79.3% | COLO 205 colon -72.4%

COc1cc2nc3cc([N+](=O)[O-])ccc3c(NCCCNCCO)c2cc1OC
active: NCI-H23 lung -29.1% | NCI-H226 lung -39.5% | NCI-H322M lung -27.7% | HOP-62 NSCLC -60.6% | NCI-H460 lung -39% | HOP-92 NSCLC -46.4% | NCI-H522 lung -52% | A549/ATCC NSCLC -26.6% | 786-0 renal -39.2% | COLO 205 colon -76.2%

N#CC1=C(N)Oc2c(ccc3cccnc23)C1c1ccccc1 (stereo not given)
inactive: NCI-H23 lung 17.7% | NCI-H226 lung 54% | NCI-H322M lung 39.2% | HOP-62 NSCLC 43.2% | NCI-H460 lung 16% | HOP-92 NSCLC 32.3% | NCI-H522 lung 20.3% | A549/ATCC NSCLC 32% | 786-0 renal 35.3%
active: COLO 205 colon 9.2%

O=[N+]([O-])c1ccc(N/N=C\c2cc(Cl)ccc2O)nc1
inactive: NCI-H23 lung 32.7% | NCI-H226 lung 100% | NCI-H322M lung 30.4% | HOP-62 NSCLC 45.6% | NCI-H460 lung 12.8% | HOP-92 NSCLC 59.7% | NCI-H522 lung 31.3% | A549/ATCC NSCLC 50.4% | 786-0 renal 34% | COLO 205 colon 50.1%

O=C1N/C(=N/N=C(c2ccccc2)c2ccccc2)S/C1=C\c1ccc(Br)cc1
inactive: NCI-H23 lung 94.1% | NCI-H226 lung 84.7% | NCI-H322M lung 95% | HOP-62 NSCLC 98.1% | NCI-H460 lung 98.4% | HOP-92 NSCLC 92.3% | NCI-H522 lung 69.6% | A549/ATCC NSCLC 74.7% | 786-0 renal 98% | COLO 205 colon 104%

CCOC(=O)CCC(=O)P(=O)(O)O
inactive: NCI-H23 lung 116% | NCI-H226 lung 110% | NCI-H322M lung 103% | HOP-62 NSCLC 97.8% | NCI-H460 lung 113% | HOP-92 NSCLC 38.9% | NCI-H522 lung 84.7% | A549/ATCC NSCLC 96.9% | 786-0 renal 98.6% | COLO 205 colon 93.9%

C[C@@H]1N=C(c2ccc(Cl)cc2Cl)Nc2nc3ccccn3c2C1=O
inactive: NCI-H23 lung 61.4% | NCI-H226 lung 75.7% | NCI-H322M lung 63.7% | HOP-62 NSCLC 52.6% | NCI-H460 lung 18.7% | HOP-92 NSCLC 55.9% | NCI-H522 lung 28.9% | A549/ATCC NSCLC 40.6% | 786-0 renal 73.2% | COLO 205 colon 22.3%

COC(=O)[C@@H](Cc1c[nH]c2ccccc12)NC[C@@H](O)CN1C(=O)/C(=C\c2cc(OC)c(OC)c(OC)c2)c2ccccc21
inactive: NCI-H23 lung 76.6% | NCI-H226 lung 58.5% | NCI-H322M lung 84.8% | HOP-62 NSCLC 64.8% | NCI-H460 lung 68.2% | HOP-92 NSCLC 68% | NCI-H522 lung 67.4% | A549/ATCC NSCLC 67.2% | 786-0 renal 77.6% | COLO 205 colon 73.8%

CC(C)CCc1nc2ccc(NCc3ccc(OCCN4CCC(C)CC4)cc3)cc2[nH]1
inactive: NCI-H23 lung 94.9% | NCI-H226 lung 67.4% | NCI-H322M lung 99.2% | HOP-62 NSCLC 83.6% | NCI-H460 lung 100% | HOP-92 NSCLC 53.5% | NCI-H522 lung 102% | A549/ATCC NSCLC 99.9% | 786-0 renal 76.6% | COLO 205 colon 66%

CNC(=O)c1cc(Oc2ccc3nc(NC(=O)NC(C)C)sc3c2)ccn1
inactive: NCI-H23 lung 87.5% | NCI-H226 lung 79.2% | NCI-H322M lung 95.2% | HOP-62 NSCLC 75.6% | NCI-H460 lung 86.8% | HOP-92 NSCLC 63.3% | NCI-H522 lung 59.3% | A549/ATCC NSCLC 64.3% | 786-0 renal 80.3% | COLO 205 colon 78.8%

CN1CCN(Cc2ccc(NC(=O)c3cncc(C#Cc4c(N)ncc5c(F)cccc45)c3)cc2C(F)(F)F)CC1
active: NCI-H23 lung -66.3% | NCI-H322M lung -23.7% | HOP-62 NSCLC -80.2% | NCI-H460 lung -48% | HOP-92 NSCLC -58.8% | NCI-H522 lung -76% | A549/ATCC NSCLC -90.6% | 786-0 renal -79% | COLO 205 colon -83.6%
inactive: NCI-H226 lung 14%

Cc1cc2nc(C(Cl)Cl)nc(-c3ccccc3)n2n1
inactive: NCI-H23 lung 33.6% | NCI-H226 lung 90.7% | NCI-H322M lung 10.9% | HOP-62 NSCLC 31.9% | HOP-92 NSCLC 72.9% | NCI-H522 lung 72.4% | 786-0 renal 92.4%
active: NCI-H460 lung -50% | A549/ATCC NSCLC 4.73% | COLO 205 colon 1.99%

FC(F)(F)c1cc(N2CCCCC2)nc(NCCCNc2ccnc3cc(Cl)ccc23)n1
active: COLO 205 colon 7.41%
inactive: NCI-H23 lung 27.2% | NCI-H226 lung 73.6% | NCI-H322M lung 80% | HOP-62 NSCLC 73.5% | NCI-H460 lung 74.4% | HOP-92 NSCLC 32.9% | NCI-H522 lung 47.4% | A549/ATCC NSCLC 50.5% | 786-0 renal 59.7%

Reference: PubChem BioAssay (NCI)
